According to PubChem BioAssay (Tox21):
Inconclusive results are not listed. The source made the active and inactive calls. Unless noted, calls come from the whole dose curve.

Assays:
[1] = Nuclear factor erythroid 2-related factor 2/antioxidant responsive element (Nrf2/ARE) small molecule agonists: qHTS cell viability counter screen in human keratinocytes (AID 1919968; active = well fitted curve in the direction sought with a large enough effect in the repeat runs; an effect the other way counts as inactive or inconclusive; note: nearly all actives have a fitted effect of over 55% in size)
In short: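 KeratinoSens HaCaT cells, 1,500/well, preincubated 5 h, then exposed to compounds in DMSO for 23 h at 37 C/5% CO2. Viability read as CellTiter-Fluor fluorescence after 1 h, in the same wells as the ARE-luciferase read.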

[2] = Nuclear factor erythroid 2-related factor 2/antioxidant responsive element (Nrf2/ARE) small molecule agonists: luciferase reporter gene qHTS assay in human keratinocytes (AID 1919969); note: nearly all actives have a fitted effect of over 35% in size
[3] = target: Gonadotropin-releasing hormone receptor (Homo sapiens) (UniProt P30968); assay: Human gonadotropin-releasing hormone receptor (GnRHR) small molecule agonists, calcium flux assay in GnRHR-HEK293 cells (AID 1920063); note: nearly all actives have a fitted effect of over 35% in size
Chain of Gonadotropin-releasing hormone receptor (Homo sapiens) (P30968 whole entry, looked up): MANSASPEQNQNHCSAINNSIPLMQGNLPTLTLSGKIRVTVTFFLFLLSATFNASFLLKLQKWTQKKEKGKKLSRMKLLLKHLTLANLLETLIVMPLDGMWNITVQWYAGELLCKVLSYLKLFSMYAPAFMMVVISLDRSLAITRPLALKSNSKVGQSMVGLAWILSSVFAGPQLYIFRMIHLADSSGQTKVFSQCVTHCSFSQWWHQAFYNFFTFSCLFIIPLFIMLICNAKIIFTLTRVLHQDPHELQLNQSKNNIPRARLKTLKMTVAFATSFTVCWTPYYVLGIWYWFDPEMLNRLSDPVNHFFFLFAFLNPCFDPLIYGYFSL
In short: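 HEK293 cells stably expressing human GnRHR were dye-loaded for 1 h at 37 C. Compound was added in agonist mode and fluorescence (Ex/Em 480/540) recorded kinetically for 3 min. Fifteen concentrations, triplicates.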

[4] = target: KiSS-1 receptor (Homo sapiens) (UniProt Q969F8); assay: Human kisspeptin (KISS1R) small molecule agonists, calcium flux assay in KISS1R-HEK293 cells (AID 1920064; active = well fitted curve in the direction sought with a large enough effect in the repeat runs; an effect the other way counts as inactive or inconclusive)
Chain of KiSS-1 receptor (Homo sapiens) (Q969F8 whole entry, looked up): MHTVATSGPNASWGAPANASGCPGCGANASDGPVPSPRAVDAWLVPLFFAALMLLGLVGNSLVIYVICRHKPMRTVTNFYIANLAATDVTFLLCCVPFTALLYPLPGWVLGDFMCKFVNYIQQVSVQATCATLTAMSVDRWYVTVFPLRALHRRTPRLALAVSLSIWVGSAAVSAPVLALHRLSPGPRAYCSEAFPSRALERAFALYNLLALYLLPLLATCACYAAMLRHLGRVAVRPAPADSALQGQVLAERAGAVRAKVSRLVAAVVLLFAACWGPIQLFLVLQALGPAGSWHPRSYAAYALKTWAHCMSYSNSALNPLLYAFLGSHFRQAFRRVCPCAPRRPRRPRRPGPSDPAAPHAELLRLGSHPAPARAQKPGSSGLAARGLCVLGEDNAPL
In short: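 HEK293 cells stably expressing human KISS1R were loaded with calcium dye for 1 h at 37 C, then given compound; fluorescence (Ex/Em 480/540) was read kinetically for 3 min. Fifteen concentrations, triplicate.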

[5] = G protein-coupled receptor (GPCR) small molecule agonists, calcium flux assay: HEK293 wild type cell line counter screen (AID 1920065)
In short: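 Wild-type HEK293 cells plated 18 h, loaded with calcium dye 1 h at 37 C, then compounds added in agonist mode (ATP as positive control). Kinetic fluorescence Ex/Em 480/540 recorded 3 min at 1 sec intervals; 15 concentrations, triplicate.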

[6] = p53 small molecule agonists, cell-based qHTS assay with human liver microsomes: qHTS cell viability counter screen (AID 1963579); note: nearly all actives have a fitted effect of over 45% in size
In short: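 p53RE-bla cells (4,000/well) were pre-incubated 5 h at 37 C, then given compounds in DMSO plus human liver microsomes (0.5 mg/mL final) and NADPH (0.5 mg/mL final) for 16 h at 37 C. Viability was read by CellTiter-Glo luminescence.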

[7] = p53 small molecule agonists, cell-based qHTS assay with rat liver microsomes: qHTS cell viability counter screen (AID 1963580); note: nearly all actives have a fitted effect of over 45% in size
In short: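 p53RE-bla HCT-116 cells (4,000/well) rested 5 h at 37 C, then given Tox21 compounds in DMSO with rat liver microsomes (0.5 mg/mL final) plus NADPH (0.5 mg/mL final) for 16 h at 37 C. Viability read by CellTiter-Glo luminescence after 30 min at room temperature.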

[8] = p53 small molecule agonists, cell-based qHTS assay: qHTS cell viability counter screen (AID 1963581); note: nearly all actives have a fitted effect of over 45% in size
In short: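 p53RE-bla HCT-116 cells, compounds added 5 h after plating and incubated 16 h at 37 C. Cytotoxicity measured in the same wells as intracellular ATP by CellTiter-Glo luminescence after 30 min at room temperature.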

[9] = target: 5-hydroxytryptamine receptor 2A (Homo sapiens) (UniProt P28223); assay: 5-hydroxytryptamine receptor 2A (HTR2A) small molecule agonists, cell-based qHTS assay (AID 1963587); note: nearly all actives have a fitted effect of over 30% in size
Chain of 5-hydroxytryptamine receptor 2A (Homo sapiens) (P28223 whole entry, looked up): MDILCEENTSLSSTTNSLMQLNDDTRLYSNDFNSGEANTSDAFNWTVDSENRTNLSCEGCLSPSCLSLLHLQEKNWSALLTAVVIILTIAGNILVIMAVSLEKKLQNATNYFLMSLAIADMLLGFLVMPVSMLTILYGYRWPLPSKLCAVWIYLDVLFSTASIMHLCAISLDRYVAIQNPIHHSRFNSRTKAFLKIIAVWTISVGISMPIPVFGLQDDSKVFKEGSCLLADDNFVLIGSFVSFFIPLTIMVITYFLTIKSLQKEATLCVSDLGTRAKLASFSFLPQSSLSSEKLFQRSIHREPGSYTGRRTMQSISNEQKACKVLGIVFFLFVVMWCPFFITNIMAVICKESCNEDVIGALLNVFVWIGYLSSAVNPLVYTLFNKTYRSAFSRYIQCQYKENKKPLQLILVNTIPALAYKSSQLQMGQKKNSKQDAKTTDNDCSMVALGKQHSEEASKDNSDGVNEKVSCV
In short: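 HTR2A-CHO cells, plated 18 h at 37 C/5% CO2, dye-loaded 1 h at 37 C; compounds in DMSO added by pin tool (agonist mode). Intracellular calcium flux read as kinetic fluorescence on FDSS over 2 min at 1 s intervals.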

[10] = target: Muscarinic acetylcholine receptor M1 (Homo sapiens) (UniProt P11229); assay: Cholinergic receptor muscarinic 1 (CHRM1) small molecule antagonists, cell-based qHTS assay (AID 1963588); note: nearly all actives have a fitted effect of over 40% in size
Chain of Muscarinic acetylcholine receptor M1 (Homo sapiens) (P11229 whole entry, looked up): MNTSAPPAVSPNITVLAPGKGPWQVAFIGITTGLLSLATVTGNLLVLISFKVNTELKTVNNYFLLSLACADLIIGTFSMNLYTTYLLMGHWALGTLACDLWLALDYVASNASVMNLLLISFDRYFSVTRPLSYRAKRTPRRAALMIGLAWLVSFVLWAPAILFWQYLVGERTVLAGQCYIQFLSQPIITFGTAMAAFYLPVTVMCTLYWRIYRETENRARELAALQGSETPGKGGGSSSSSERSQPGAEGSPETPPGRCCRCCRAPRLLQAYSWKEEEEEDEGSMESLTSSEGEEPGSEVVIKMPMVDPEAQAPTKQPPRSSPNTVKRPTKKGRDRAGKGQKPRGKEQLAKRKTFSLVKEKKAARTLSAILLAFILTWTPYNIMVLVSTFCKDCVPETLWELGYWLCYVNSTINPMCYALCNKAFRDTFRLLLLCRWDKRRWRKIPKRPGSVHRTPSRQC
In short: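 CHRM1-CHO calcium-flux assay, antagonist mode. Cells were seeded 18 h, dye-loaded 1 h at 37 C and given compound for 5 min at RT, then acetylcholine was added at 50nM. FDSS fluorescence was read 3 min; 15 concentrations, three runs.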

[11] = target: Muscarinic acetylcholine receptor M1 (Homo sapiens) (UniProt P11229); assay: Cholinergic receptor muscarinic 1 (CHRM1) small molecule agonists, cell-based qHTS assay (AID 1963589); note: nearly all actives have a fitted effect of over 35% in size
In short: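 CHO cells stably expressing human CHRM1 were loaded with calcium dye for 1 h at 37 C, then compound was added in agonist mode. Intracellular calcium fluorescence was followed kinetically at 1 s intervals. Fifteen concentrations were tested in three independent runs.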

[12] = cAMP Responsive Elements (CRE) small molecule agonists, cell-based qHTS assay (AID 1963590)
In short: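 CRE-bla HEK 293T cells, 2,000/well in DMEM with 10% dialyzed FBS and 25 mM HEPES, pre-incubated 18 h at 37 C, then exposed to compound 3 h at 37 C. Beta-lactamase reporter read with LiveBLAzer B/G FRET substrate after 2 h at room temperature.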

[13] = cAMP Responsive Elements (CRE) small molecule antagonists, cell-based qHTS assay (AID 1963591; active = well fitted inhibition curve with a large enough effect in the signal ratio in the repeat runs, not every such curve was filed as active; the % refers to the signal ratio)
In short: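 CRE-bla HEK293T cells plated 18 h, then given compound plus NKH477 at 0.25 uM final for 3 h at 37C. Beta-lactamase reporter read with LiveBLAzer B/G FRET substrate after 2 h at room temperature.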

[14] = target: Beta-2 adrenergic receptor (Homo sapiens) (UniProt P07550); assay: Adrenergic beta2 receptor (ADRB2) small molecule antagonists, cell-based qHTS assay (AID 1963592); note: series mostly up to about 92 µM; nearly all actives have a fitted effect of over 50% in size
Chain of Beta-2 adrenergic receptor (Homo sapiens) (P07550 whole entry, looked up): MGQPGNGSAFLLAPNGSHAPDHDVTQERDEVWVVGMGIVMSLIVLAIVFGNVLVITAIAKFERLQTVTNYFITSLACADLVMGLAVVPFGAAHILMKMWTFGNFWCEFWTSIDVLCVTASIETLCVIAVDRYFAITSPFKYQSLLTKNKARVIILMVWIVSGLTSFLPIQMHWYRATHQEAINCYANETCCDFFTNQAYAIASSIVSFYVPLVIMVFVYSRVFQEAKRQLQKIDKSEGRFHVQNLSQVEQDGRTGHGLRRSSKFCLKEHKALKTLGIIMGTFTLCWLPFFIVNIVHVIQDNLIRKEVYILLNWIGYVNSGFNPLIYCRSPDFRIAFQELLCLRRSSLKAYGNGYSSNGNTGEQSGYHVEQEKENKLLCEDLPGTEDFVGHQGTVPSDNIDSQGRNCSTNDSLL
In short: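 Cells (CHO, stable ADRB2 overexpression) incubated 18-20hr at 37C; compounds added from DMSO; agonist mix (1nM isoproterenol, 100uM IBMX, 25uM Ro-20-1724) added; 0.5hr RT; d2-cAMP and anti-cAMP-cryptate added; 1hr RT; 665/615 nm read.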

[15] = target: D(2) dopamine receptor (Homo sapiens) (UniProt P14416); assay: Dopamine D2 receptor (DRD2) small molecule agonists, cell-based qHTS assay (AID 1963594); note: nearly all actives have a fitted effect of over 35% in size
Chain of D(2) dopamine receptor (Homo sapiens) (P14416 whole entry, looked up): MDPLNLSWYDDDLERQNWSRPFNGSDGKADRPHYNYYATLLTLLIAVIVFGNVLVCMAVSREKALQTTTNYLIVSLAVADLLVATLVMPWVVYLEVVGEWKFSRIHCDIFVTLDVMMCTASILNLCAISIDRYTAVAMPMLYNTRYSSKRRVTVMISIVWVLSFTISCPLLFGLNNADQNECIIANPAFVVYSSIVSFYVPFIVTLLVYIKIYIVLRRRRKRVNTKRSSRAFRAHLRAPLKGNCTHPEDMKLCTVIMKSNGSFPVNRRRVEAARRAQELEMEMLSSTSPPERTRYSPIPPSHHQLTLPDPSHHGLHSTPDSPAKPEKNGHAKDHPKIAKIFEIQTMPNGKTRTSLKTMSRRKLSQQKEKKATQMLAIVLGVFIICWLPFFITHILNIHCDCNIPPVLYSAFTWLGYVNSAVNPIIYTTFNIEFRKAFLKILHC
In short: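 HEK293 cells stably expressing DRD2 were cultured 24 h at 37 C, then given Ro20-1724 (0.1 mM final) and compounds for 10 min at room temperature. NKH477 (200nM) was then added for 30 min. cAMP was read by HTRF.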

[16] = target: D(2) dopamine receptor (Homo sapiens) (UniProt P14416); assay: Dopamine D2 receptor (DRD2) small molecule antagonists, cell-based qHTS assay (AID 1963595; active = well fitted inhibition curve with a large enough effect in the signal ratio in the repeat runs, with a control signal flat; the % refers to the signal ratio)
In short: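 HTRF cAMP read-out at 665 and 620 nm emission (340 nm excitation). Antagonist mode: compounds were tested against 12 nM quinpirole in DRD2-HEK293 cells, with 200 nM NKH477 raising cAMP and 0.1 mM Ro20-1724 blocking its breakdown.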

[17] = target: Beta-2 adrenergic receptor (Homo sapiens) (UniProt P07550); assay: Adrenergic beta2 receptor (ADRB2) small molecule agonists, cell-based qHTS assay (AID 1963593);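 note: CHO cells stably overexpressing human ADRB2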
In short: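 CHO cells stably over-expressing ADRB2 were plated overnight at 37C, then dosed with compounds plus a stimulation mix containing 100uM IBMX and 25uM Ro-20-1724 for 0.5hr at room temperature. cAMP was measured by HTRF competition, 1hr.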

[18] = target: 5-hydroxytryptamine receptor 2A (Homo sapiens) (UniProt P28223); assay: 5-hydroxytryptamine receptor 2A (HTR2A) small molecule antagonists, cell-based qHTS assay (AID 1963586); note: nearly all actives have a fitted effect of over 45% in size
In short: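 Antagonist-mode intracellular calcium assay: DOI (4 nM) added after 5 min compound pre-incubation at room temperature to dye-loaded HTR2A-CHO cells. Fluorescence followed for 3 min, sampled every second.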

Measured: Potency

CC(CCO)CCCC(C)(C)O (configuration not stated)
not listed: [17] | [18]
inactive: all other assays above

CC1CCN(CCCC(=O)c2ccc(F)cc2)CC1
not listed: [16] | [18]
inactive: all other assays above

CCN1CCC[C@H]1CNC(=O)c1c(OC)ccc(Br)c1OC
not listed: [9] | [11] | [15] | [16]
inactive: all other assays above

O=Cc1ccccc1S(=O)(=O)O
not listed: [9] | [13]
inactive: all other assays above

O=C(O)CNC(=O)c1ccccc1
not listed: [15] | [18]
inactive: all other assays above

C=CCN(CC=C)CC=C
not listed: [17] | [18]
inactive: all other assays above

CCCCCCCCC(CO)CCCCCC (configuration not stated)
not listed: [18]
inactive: all other assays above

CC(C)OC(=O)c1ccccc1C(=O)OC(C)C
not listed: [17] | [18]
inactive: all other assays above
